Screening results (PubChem)
The list is not random: actives were taken first. Their share in the collection is about 1.7%.
Sa RN4220 lethal = S. aureus RN4220 growth inhibition; OD600, 16 h; 330,000 compounds, 0.33% hits; inhibition, % (test concentration not listed); in the data active = inhibition above about 85%;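 note: plate controls were untreated cells for no effect and reference antibiotic for full effect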
Vc quorum ag-1 = quorum light induction in luxS cqsA deficient V. cholerae; 350,000 compounds, 0.16% hits; V. cholerae BH1578 lux reporter, luminescence, 6 h; AID 588436; activation, % at 18.7 µM; in the data active = activation mostly above about 9.7%, no sharp cut-off; inconclusive = no clear call, values can overlap the other calls; inactive = mostly below about 3.7%
Sa ugtP lethal = growth inhibition of S. aureus ugtP deletion strain; S. aureus RN4220 ugtP deletion, OD600 growth, 16 h; growth inhibition, % (concentration not given with the values); 330,000 compounds, 0.54% hits; in the data active = growth inhibition above about 68%;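 note: plate controls were untreated wells for no effect and antibiotic for full effect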
CCHF vOTU inh = CCHFV vOTU protease inhibition. Pep-AMC fluorescence. inhibition, % at 11.5 µM. 370,000 compounds, 0.55% hits. AID 651958; in the data active = inhibition above about 30%; note: 0% = vehicle wells with enzyme and 100% = no enzyme wells
Mtb hypoxia rep = Mtb hypoxia fluorescent reporter inhibition | M. tuberculosis hypoxia-regulated fluorescent reporter, fluorescence | fluorescence inhibition, % (concentration not given with the values) | 300,000 compounds, 0.1% hits; in the data active = fluorescence inhibition mostly above about 23%, no sharp cut-off; inactive = mostly below about 17%
PfHsp40 yeast = restores yeast growth despite PfHsp40 toxicity | growth rescue, % at 12.5 µM | S. cerevisiae expressing PfHsp40, growth rescue, ATP luminescence | 340,000 compounds, 0.68% hits; in the data active = growth rescue above about 28%, passing the limit was not always enough; inconclusive = no clear call, values can overlap the other calls;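 note: yeast W303a lacking pdr1 and pdr3 grown in galactose medium; growth measured after three days at 30 °C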
Vc quorum ag-2 = quorum light induction in BH1578 reporter strain; shares compounds with Vc quorum ag-1; V. cholerae BH1578 lux reporter, luminescence, 6 h; activation, % at 50 µM; 620 tested, under 10 active; call rule not given here
Starred values were filed as active, the others as inactive; i = inactive; ? = inconclusive; . = no result shown; + = active, no number.

SMILES | Sa RN4220 lethal | Vc quorum ag-1 | Sa ugtP lethal | CCHF vOTU inh | Mtb hypoxia rep | PfHsp40 yeast | Vc quorum ag-2
CCOC(=O)OC(C)OC(=O)[C@@H]1N2C(=O)[C@@H](NC(=O)[C@H](N)c3ccccc3)[C@H]2SC1(C)C (stereo not given in full) | . | -1 | . | 2 | . | 0 | .
Nc1nonc1-n1nnc(C(=O)NN=Cc2c[nH]c3ccccc23)c1-c1ccccc1 | 3 | . | -4 | . | 17 | . | .
COc1cc(C(=O)O)ccc1O | . | -8 | . | -1 | . | -1 | .
O=C(Oc1nsnc1N1CCCCC1)N1CCOCC1 | -3 | 13 | 7 | 3 | 23 | 20 | 0
COc1cc(C=NNC(=O)c2ccc3ccccc3c2)ccc1Oc1ccc([N+](=O)[O-])cn1 | -4 | . | 2 | . | 0 | . | .
COc1ccc(/C(N)=N/OC(=O)Cc2ccccc2OC)cc1 | 3 | 12 | 7 | 5 | 6 | 1 | 1
O=C(CSCc1cccc(Br)c1)N=Nc1c(O)[nH]c2ccccc12 | 8 | i | 3 | 3 | 10 | 1 | .
COc1cc(C(=O)Sc2ccc(Cl)cc2)cc(OC)c1OC | 1 | 0 | 93* | -6 | . | 0 | .
CCOc1ccc2nc(SCC(=O)NC(=O)NCc3ccco3)[nH]c2c1 | -2 | 32* | -8 | -3 | . | -1 | 0
O=C(Oc1ccc(C=Nn2cnnc2)cc1)c1cccc([N+](=O)[O-])c1 | 2 | . | 7 | . | 4 | . | .
O=C(c1cc2cc(Cl)ccc2oc1=O)N1CCOCC1 | 1 | 8 | 1 | 5 | . | 0 | 4
O=C(NCc1cccc(Cl)c1)c1cccc(S(=O)(=O)N2CCCC2)c1 | -4 | i | -9 | 0 | -4 | 0 | .
COc1cc(NC(=O)Nc2cccc(Cl)c2)c(OC)cc1NC(=O)CN1CCCCC1 | 36 | 12 | 38 | 5 | 11 | -2 | 0
Nc1nonc1-n1nnc(C(=O)NN=Cc2ccoc2)c1CSc1ccccc1 | -1 | . | 6 | . | 11 | . | .
O=C(c1cc2ccccc2cc1O)N1CCN(c2ccccc2O)CC1 | 2 | 12 | -3 | -1 | 6 | 0 | 0
CCn1nc(C)cc1-c1nnc(SCC(=O)Nc2ccccc2)n1CCCOC | -1 | i | -1 | -8 | 2 | 1 | .
Nn1cnnc1NN=Cc1ccccc1C(F)(F)F | 4 | . | 3 | . | 17 | . | .
ON=C(c1ccccc1)C(O)c1ccccc1 (stereo not given) | 1 | . | 2 | . | 14 | . | .
C=CCOc1c(C=NNC(N)=O)cccc1OC | 2 | . | 4 | . | 2 | . | .
COc1ccc(Cl)cc1S(=O)(=O)NC(C)C(=O)NCCCn1ccnc1 (stereo not given) | 3 | 14 | 7 | -2 | 6 | 1 | 0
OCCN1CCN(CC(O)COc2ccc(Cl)cc2)CC1 (stereo not given) | 6 | 17* | 8 | 12 | 8 | 0 | 0
C=CCC(CC(=O)NC(CO)Cc1ccccc1)C(=O)NC(COC(=O)C(CC=C)Cc1ccc(F)cc1)C(C)(C)C (stereo not given) | -1 | . | 2 | . | -1 | . | .
CC[C@]12C(=O)N(C)CC(C3C(=O)N(Cc4ccccc4)C(=O)C31)N2C(=O)c1ccccc1 (stereo not given in full) | 6 | . | -4 | . | 3 | . | .
CCCNC(=O)Cc1ccsc1 | 2 | 12 | 2 | 3 | -2 | -1 | 0
NS(=O)(=O)c1ccc(NC(=O)NC2CCCCC2)cc1 | . | 32* | . | 7 | . | 0 | 18
SMILES | Sa RN4220 lethal | Vc quorum ag-1 | Sa ugtP lethal | CCHF vOTU inh | Mtb hypoxia rep | PfHsp40 yeast | Vc quorum ag-2
O=C(O)c1cc(CN2CCOCC2)oc1-c1ccccc1 | 3 | 17* | 3 | 1 | 4 | -1 | 1
c1ccc(-c2cc(-c3ccccc3)[n+](-c3ccccc3)c(-c3ccccc3)c2)cc1 | 5 | 0 | -2 | -5 | . | -1 | .
CCOc1ccc(CNc2nnnn2C)cc1 | 1 | + | 3 | -12 | 7 | -1 | i
CC(C)N(Cc1nc(-c2ccc(Cl)cc2)no1)C(=O)C12CC3CC(CC(C3)C1)C2 | 3 | 4 | 1 | -3 | . | -1 | .
CCOC(=O)Cn1nc(C)n(-c2ccc(C(C)C)cc2)c1=O | 5 | 14 | 7 | -4 | 7 | -1 | 0
CCOC(=O)c1[nH]c(C)c(C(O)=C2C(=O)C(=O)N(CCN(C)C)C2c2ccco2)c1C (stereo not given) | 3 | . | 2 | . | 9 | . | .
COC(=O)[C@H]1C[C@H](C(=O)O)[C@@H](C)C1(C)C | . | 25 | . | 21 | . | -2 | 0
CCN1CCN(C(=O)C=Cc2ccccc2[N+](=O)[O-])CC1 | 11 | . | 0 | . | -4 | . | .
N#Cc1ccccc1NC(=O)CNc1ccccc1N1CCCCC1 | 4 | 160* | 0 | 7 | 0 | 0 | 255
Cc1ccc(C=NNC(=O)c2cc3ccccc3cc2O)o1 | -4 | . | 0 | . | 0 | . | .
CC1CN=C(N(C)C)N1CCCC1CCCCC1 (stereo not given) | 7 | . | 9 | . | 25 | . | .
CCc1ccc2c(c1)c1nnc(NN)nc1n2CC | 4 | 135* | 9 | -12 | 2 | -2 | 106
O=C(CC(=O)Nc1ccccc1C(=O)O)NNC(=O)Cc1ccccc1 | 4 | -2 | 12 | -15 | 12 | 1 | .
CC(C(=O)NCC1CC1)C1C[C@@]1(C)C(NC(=O)OCc1ccccc1)c1ccccc1 (stereo not given in full) | 1 | . | 2 | . | 9 | . | .
CCCCC[C@@H](C)N1C[C@@H](COCc2ccccc2)Oc2cc(N3CCC[C@H]3C(N)=O)ccc2S1(=O)=O | . | . | . | 24 | . | . | .
N=C(N)c1ccc(OCCCCCOc2ccc(C(=N)N)cc2)cc1 | . | -3 | . | -2 | . | 112* | .
CCOc1ccc(CNC(=O)c2ccco2)cc1 | -1 | 60* | 8 | 20 | 22 | 1 | i
O=C(C[n+]1ccccc1)NN=Cc1cccc(Cl)c1Cl | 1 | . | 0 | . | 12 | . | .
COC(=O)C1CC1C(NC(=O)c1cc(C)on1)c1ccccc1 (stereo not given) | 5 | . | 0 | . | 8 | . | .
CC(OC(=O)c1ccc(-n2cnnn2)cc1)C(=O)N(C)c1ccccc1 (stereo not given) | 2 | 14 | 2 | -12 | 3 | 0 | 1
O=C(NCCc1ccc(Cl)cc1)c1ccc(CS(=O)Cc2ccc(Cl)cc2)o1 (stereo not given) | -2 | i | 99* | 14 | 7 | 0 | .
O=C(NCCC(=O)N1CCN(c2ccc(F)cc2)CC1)c1ccco1 | -2 | 12 | 4 | -9 | -1 | 1 | 100
CC(C)OC(=O)CSc1nnc(SCc2cccc3ccccc23)s1 | 11 | 29* | 29 | 11 | . | 2 | 0
CCN1C(=O)C2C(c3ccc(C)cc3)N3C(=O)N(c4cccc(Cl)c4)C(=O)[C@@]3(Cc3ccc(Cl)cc3)C2C1=O (stereo not given in full) | 11 | . | -24 | . | 8 | . | .
Cc1ccc(OCC(=O)NC2CCS(=O)(=O)C2)c([N+](=O)[O-])n1 (stereo not given) | 2 | 12 | 4 | 8 | 10 | 1 | 0
